Records with an inconclusive call do not appear. Where a call stands in place of a potency, no number is given. The source made the active and inactive calls. Calls follow the shape of the dose curve; as a rule, active = well fitted cell-killing curve with a large enough effect; inconclusive = small, poorly fitted or top-dose-only effect; inactive = no such curve, though single readings can be large or run the other way.
Potency is read from the fitted curve at half-maximal effect.

This test in a line: qHTS of pediatric cancer cell lines to identify multiple opportunities for drug repurposing: Primary screen for NB-EBc1 cells (AID 1347095). To be noted: NB-EBc1 neuroblastoma viability, CellTiter-Glo luminescence, 48 h; series mostly up to 46 µM. The text has this:
Drug repurposing or repositioning has been offered as a strategy for drug development in oncology programs. This approach has special potential for childhood cancers and other rare or orphan diseases, where the expected return on new drug development has been a disincentive to pharmaceuticals. […] In this project we exploit the poly-pharmacology of drugs to discover new indications via phenotypic screening of a panel of 19 well-characterized cell lines derived from solid tumors seen in children and adolescents. The goal is to identify approved drugs with previously unrecognized anticancer properties that has the potential to reveal new mechanisms and biological processes involved in carcinogenesis or drug resistance. We employed a titration-based paradigm (quantitative high-throughput screening or qHTS), where all compounds were tested at multiple concentrations for their effect on cell viability. Concentration-response curves (CRCs) were derived directly from the primary screen, and both potency and efficacy values were used to identify compounds with robust bioactivity profiles. We screened the NIH Chemical Genomics Center (NCGC) Pharmaceutical Collection (NPC) and Mechanism Interrogation Plate (MIPE) small molecule collections of approved and investigational compounds against these cell lines; and measured metabolically active cells after 48 hours of compound treatment as a proxy for cell viability. […] Assay Submitter: Nathalia J. Martinez, National Center for Advancing Translational Sciences, National Institutes of Health, Rockville, MD, USA; email: natalia.martinez@nih.gov Shen, M et al. Quantitative high-throughput phenotypic screening of pediatric cancer cell lines identifies multiple opportunities for drug repurposing. Oncotarget 2017 Dec 19;9(4):4758-4772. PMID 29435139.
The cells were obtained from University of North Carolina (UNC), Pediatric Preclinical Testing Program (PPT), and Coriell Institute (CI). qHTS cell viability assay: Cells were assayed in growth media at a density of 500-1,000 cells/well. Five microliters of cells were dispensed into 1,536-well, white, solid-bottom, TC-treated plates (Greiner Bio One) using a multidrop dispenser and incubated at 37 degrees C, 5% CO2, under a humidified atmosphere for 5 hours. Twenty-three nanoliters of compounds and controls (neutral control DMSO or positive control bortezomib at final concentration of 2.3 µM) were subsequently transferred by Kalypsys pintool. For primary screens, the MIPE collection was tested at 11-point dilutions (final concentrations range from 0.78 nM to 46 µM) and the NPC collection at 8-point dilutions (final concentrations range from 0.59 nM to 46 µM). Compounds tested in follow-up screens were assayed at 11-point dilutions. Cells were incubated for 48 hours, followed by addition of 3 µL of CellTiter-Glo (Promega). After a 15 min incubation at room temperature, samples were analyzed for luminescence intensity using a ViewLux High-throughput CCD imager equipped with clear filters.
As for `Cc1onc(-c2ccccc2)c1C(=O)Cl`, the Potency entry is “inactive”.
With `COC(=O)C1=C(C)NC(COC(N)=O)=C(C(=O)OC(C)C)C1c1cccc(Cl)c1Cl` (stereo not given), the Potency entry was “inactive”.
Turning to `CC(C)(C)c1ccc(C(=O)CCCCl)cc1`, the Potency result is “inactive”.
For the molecule `COC(=O)/C=C\C(=O)OC`, the Potency entry is “inactive”.
`COC(=O)c1cc(S(N)(=O)=O)ccc1OC`: the Potency entry was “inactive”.
As to `CC1(C)O[C@@H]2C[C@H]3[C@@H]4C[C@H](F)C5=CC(=O)C=C[C@]5(C)[C@@]4(F)[C@@H](O)C[C@]3(C)[C@]2(C(=O)CO)O1`, the Potency entry is “inactive”.
Consider `CN1CCC(=C2c3ccccc3CCc3cccnc32)CC1`, for which the Potency entry was “inactive”.
Consider `Cc1ccc(-c2ccccc2C#N)cc1`, for which the Potency result is “inactive”.
Under `C=CCNc1nc(NCC=C)nc(N2CCN(C(c3ccc(F)cc3)c3ccc(F)cc3)CC2)n1` stands “inactive”.
`CCOC(=O)N1CCC(Nc2ccc(Cl)cc2N)CC1`: the Potency was 6.68 µM (active).
As for `CC[N+]1(CC)CCC(=C(c2ccccc2)c2ccccc2)C1C` (stereo not given), the entry is “inactive”; as for `NC(=O)NC1N=C([O][Al])NC1=O` (stereo not given), “inactive”; as for `C[N+](C)(CCOc1ccccc1)Cc1cccs1`, “inactive”.
Take `CCCCOCCOC(=O)c1cccnc1`: the Potency result is “inactive”.
On to `COc1ccc(OC(=O)N(CC(=O)O)Cc2ccc(OCCc3nc(-c4ccccc4)oc3C)cc2)cc1`, for which the Potency entry is “inactive”.
As to `CC(C)(c1ccc(O)cc1)c1ccc(O)cc1`, the Potency entry was “inactive”.
Turning to `COc1ccc2c(c1)c(CC(=O)OC/C=C(\C)CC/C=C(\C)CCC=C(C)C)c(C)n2C(=O)c1ccc(Cl)cc1`, the Potency result is “inactive”.
As for `COc1ccc2cc(C=O)ccc2c1`, the entry is “inactive”.
As for `CN1CCN(N)CC1`, the Potency entry was “inactive”.
`CC(C)(C)c1ccc(O)c(O)c1`: the Potency was 6.11 µM (active).
In the case of `O=C(OCC(O)CO)c1ccccc1Nc1ccnc2c(C(F)(F)F)cccc12` (stereo not given), the Potency entry is “inactive”.
For `CN1CCC(N(Cc2cccs2)c2ccccc2)CC1`, the Potency entry was “inactive”.
Under `CC(=O)Nc1ccc(S(=O)(=O)Nc2cc(C)on2)cc1` stands “inactive”.
For `CO/N=C(/C(=O)N[C@@H]1C(=O)N2C(C(=O)[O-])=C(C[n+]3ccn4ncccc43)CS[C@H]12)c1nsc(N)n1`, the Potency result was “inactive”.
Consider `NS(=O)(=O)c1cc2c(cc1Cl)CN(C1CCCCC1)C2=O`, for which the Potency entry is “inactive”.
For `Nc1c(NC/C=C\COc2cc(CN3CCCCC3)ccn2)c(=O)c1=O`, the Potency result was “inactive”.
`Cc1cccc(C)c1NC(=O)c1ccc(N)cc1`: the Potency entry is “inactive”.
`C#Cc1ccc(-c2ccccc2F)cc1`: the Potency result was “inactive”.
As to `O=C(O)c1ccccc1Nc1cc(Cl)ccc1C(=O)O`, the Potency result is “inactive”.
Under `CCOC(=O)OCC/C(SC(=O)OCC)=C(\C)N(C=O)Cc1cnc(C)nc1N` stands “inactive”.
For `COc1ccc2nc(SCc3ncc(C)c(OC)c3C)[nH]c2c1`, the Potency result was “inactive”.
With `C[C@@H]1C[C@H]2[C@@H]3CCC4=CC(=O)C=C[C@]4(C)[C@@]3(F)[C@@H](O)C[C@]2(C)[C@@]1(O)C(=O)COC(=O)c1ccncc1`, the Potency entry was “inactive”.
Take `CC(C)OC(=O)c1cc2c(OCC(O)CNC(C)(C)C)cccc2[nH]1` (stereo not given): the Potency result is “inactive”.
In the case of `Cc1cnc(NS(=O)(=O)c2ccc(N)cc2)nc1`, the Potency result was “inactive”.
Take `Cc1ccc2ccc(Cl)cc2n1`: the Potency entry was “inactive”.
`O=C(O)/C=C(\CC(=O)O)C(=O)O`: the Potency result was “inactive”.
Take `CN(C(=O)C(Cl)Cl)c1ccc(OC(=O)c2ccco2)cc1`: the Potency entry was “inactive”.
Under `COc1ccc(/C(C)=C/C(=O)O)c(OC)c1` stands “inactive”; under `CCN1C(=O)c2ccccc2C1Nc1ccc(OCCN2CCCCC2)cc1` (stereo not given), “inactive”; under `C[N+]1(C)CCC(OC(=O)C(O)(c2ccccc2)C2CCCC2)C1` (stereo not given), “inactive”.

These data come from PubChem BioAssay (NCATS).
